Measurements: the supplement of paper PMC6124720

These molecules were tested on Pseudogymnoascus destructans 20631-21 (assay: growth activity index (DuctApe, 0 = no growth, 9 = maximal growth) (index 0-9); higher = more fungal growth (less inhibition), active = 0 or less; extreme values may be limits of the assay). Conditions: concentration level (1-4, increasing; Biolog proprietary): 4; temperature: 13 °C; YPD.
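Further: biolog Phenotype Microarray plates PM21–25, OD595 followed daily over 11 days, growth curves converted to index, mean of two independent experiments.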

| SMILES | growth activity index |
| --- | --- |
| CN(CC[C@H](N)CC(=O)N[C@H]1C=C[C@H](n2ccc(N)nc2=O)O[C@@H]1C(=O)O)C(=N)N [Blasticidin S] (Biolog plate: PM24) | 4 (inactive) |
| O=[Se]([O-])[O-].[Na+].[Na+] [Sodium Selenite] (Biolog plate: PM21) | 4.75 (inactive) |
| [Cl][Cr]([Cl])[Cl] [Chromium (III) chloride] (Biolog plate: PM23) | 3.33 (inactive) |
| Nc1ncn[nH]1 [3-Amino-1,2,4-triazole] (Biolog plate: PM22) | 0 (active) |
| C[n+]1ccc(-c2cc[n+](C)cc2)cc1 [Methyl viologen] (Biolog plate: PM24) | 0.667 (inactive) |
| [Cl][Ni][Cl] [Nickel chloride] (Biolog plate: PM21) | 5 (inactive) |
| C[C@@H]1C[C@@H]([C@H](O)CC2CC(=O)NC(=O)C2)C(=O)[C@@H](C)C1 [Cycloheximide] (Biolog plate: PM22) | 4.33 (inactive) |
| [N-]=[N+]=[N-] [Sodium Azide] (Biolog plate: PM23) | 0.333 (inactive) |
| CCCC1COC(Cn2cncn2)(c2ccc(Cl)cc2Cl)O1 (stereo not given) [Propiconazole] (Biolog plate: PM24) | 0.333 (inactive) |
| CC1C=CC=CCCC=CC=CC=CC=CC(OC2OC(C)C(O)C(N)C2O)CC2OC(O)(CC(O)C(O)CCC(O)CC(O)CC(O)CC(=O)OC(C)C(C)C1O)CC(O)C2C(=O)O (stereo not given) [Nystatin] (Biolog plate: PM21) | 0 (active) |
